Bioassay records as filed in PubChem.
AmpC no deterg: AmpC beta-lactamase inhibition without detergent. P00811. AmpC nitrocefin hydrolysis, absorbance 480 nm, 0.0001% Triton. Potency, µM (doses to about 57.1 µM), for inactives: top-dose activity change, negative = inhibition, usual class: inhibitors. 330,000 tested, 0.52% active. AID 485341;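 note: potency is the fitted concentration of half-maximal effect; plate controls were no compound for no effect and no enzyme for full effect; nearly all actives have a fitted effect of over 20% in size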
Target sequence (P00811 whole entry, looked up): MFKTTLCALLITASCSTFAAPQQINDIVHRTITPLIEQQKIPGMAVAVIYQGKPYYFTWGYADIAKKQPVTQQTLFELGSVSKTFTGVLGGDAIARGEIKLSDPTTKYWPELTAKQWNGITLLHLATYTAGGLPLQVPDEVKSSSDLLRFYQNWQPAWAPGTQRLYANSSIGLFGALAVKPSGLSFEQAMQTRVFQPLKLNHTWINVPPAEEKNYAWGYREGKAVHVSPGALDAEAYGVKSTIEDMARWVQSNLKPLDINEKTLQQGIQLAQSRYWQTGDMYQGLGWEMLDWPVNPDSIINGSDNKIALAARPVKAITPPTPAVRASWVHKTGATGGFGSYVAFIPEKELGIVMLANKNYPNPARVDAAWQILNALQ
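20 mM phosphate pH 7.0 + 0.01% (detergent screen) or 0.0001% Triton X-100; 5.3 nM AmpC reagent; cpd preinc 15 min RT; nitrocefin (800 uM stock) to start; A480 q20 s × 4 min; Activity was normalised to no-enzyme and no-compound control wells.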
NS1 function inh: blocks influenza NS1 protein function | Potency, µM (top dose mostly 46.1 µM), inactives show at the highest dose activity, positive = more growth | 270,000 tested, 0.4% active; calls by dose curve; note: potency is the fitted concentration of half-maximal effect; actives are rising curves; nearly all actives have a fitted effect of over 50% in size
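Compounds were scored for reversing the slow growth caused by influenza A NS1 in S. cerevisiae, measured by optical density at 600 nm. Assay medium contained 2% galactose at pH 6.0; NS1-free yeast of the same strain were the positive control.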
AmpC inh detg: inhibitors of E. coli AmpC beta-lactamase with detergent; AID 485294; AmpC hydrolysis of nitrocefin, absorbance 480 nm, 0.01% Triton; 370,000 tested, 0.041% active; P00811; Potency, µM (doses to about 114 µM), inactives show at the top dose activity change, negative = inhibition, usual class: inhibitors;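 note: potency is the fitted concentration of half-maximal effect; 0% = no-compound wells and -100% = no-enzyme wells; nearly all actives have a fitted effect of over 25% in size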
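AmpC (5.3 nM in the dispensed reagent) in 20 mM phosphate pH 7.0 with 0.01% (detergent screen) or 0.0001% Triton X-100 was preincubated with compounds for 15 min at room temperature. Nitrocefin was then added from an 800 uM solution, and hydrolysis was followed at 480 nm.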
Shiga toxin inh: Shiga toxin inhibition | Vero cells, Shiga toxin protein synthesis inhibition reporter | inhibition, % at 38.7 µM | 290,000 tested, 9.2% active; in the data active = inhibition mostly above about 28%, no sharp cut-off; inactive = mostly below about 43%; note: 0% is about no effect
CHX counter: counter-screen hit for Shiga toxin inhibitors, cycloheximide | max response, % | cell reporter, cycloheximide protein synthesis inhibition counterscreen | 300,000 tested, 12% active; in the data active = max response mostly above about 13%, no sharp cut-off; inactive = mostly below about 14%; note: read at 38.3 µM for the half of the compounds with a filed dose; 0% is about no effect
* = called active by the depositor; [ ] = another dose, or the depositor's remark. Many of the other results were omitted from the sample, so hits are more common in it than they were. Unless noted, calls come from the whole dose curve; as a rule, active = well fitted curve in the direction sought with a large enough effect; inconclusive = small, poorly fitted or top-dose-only effect, or another doubt; inactive = no such curve, though single readings can be large; an effect the other way counts as inactive or inconclusive.

O=C(c1ccc(Cl)s1)N1CCc2ccccc21 was read as AmpC no deterg -16%, NS1 function inh -20%, AmpC inh detg inconclusive, Shiga toxin inh 82* and CHX counter 36*.
N#Cc1nc(-c2ccccc2)oc1NCC1CCCO1 (stereo not drawn) was read as AmpC no deterg -7%, NS1 function inh 0%, AmpC inh detg -18%, Shiga toxin inh 34 and CHX counter 14.
CCOc1ccc2nc(SCc3ccccc3C#N)sc2c1 was read as AmpC no deterg -10%, NS1 function inh -22%, AmpC inh detg inconclusive, Shiga toxin inh 174* and CHX counter 71*.
`Cc1nn(Cc2ccccc2Cl)c(Cl)c1C(=O)NCCc1ccccc1` gave AmpC no deterg 13%, NS1 function inh -1%, AmpC inh detg -1%, Shiga toxin inh 100* and CHX counter 47*.
O=c1oc2ccc3ccccc3c2cc1-c1nnc(-c2cccs2)o1 was read as AmpC no deterg inconclusive, NS1 function inh 2%, AmpC inh detg -18%, Shiga toxin inh -4 and CHX counter 25*.
Screening O=C(NCc1ccccc1)[C@]1(C(F)(F)F)C[C@H](CCC2CCCCC2)CCCO1 returned Shiga toxin inh 14 and CHX counter 1.
`COc1ccc(CNC(=O)C2CCN(S(=O)(=O)c3ccc4c(c3)CCCN4C(C)=O)CC2)cc1` gave AmpC inh detg -3%.
For COc1ccc(-c2cc3c(=O)n(CC(=O)N4CCCCC4)ncn3n2)cc1 the results were AmpC no deterg -13%, NS1 function inh 7%, AmpC inh detg -6%, Shiga toxin inh 4 and CHX counter -1.
`Cc1cc(C(=O)NNC(=S)NC2CCCCC2)cs1` gave AmpC no deterg -32%, NS1 function inh 22%, AmpC inh detg 2%, Shiga toxin inh 34 and CHX counter 17*.
For CC(Nc1oc(-c2ccc(COc3ccccc3)o2)nc1C#N)c1ccccc1 (stereo not drawn) the results were AmpC inh detg 17%.
Screening COc1cc(CNC(C)(C)CO)ccc1OCC(=O)NC(C)(C)C returned AmpC no deterg -10%, NS1 function inh -2%, AmpC inh detg inconclusive, Shiga toxin inh 19 and CHX counter -1.
O=C(CCNC(=O)c1ccc(Br)cc1)NCCCN1CCCC1=O was read as AmpC no deterg -4% and AmpC inh detg 0%.
For O=C(Nc1ccc2c(c1)Cc1ccccc1-2)[C@@H]1[C@H](C(=O)O)[C@]2(Cl)C(Cl)=C(Cl)[C@@]1(Cl)C2(Cl)Cl the results were NS1 function inh 9%.
For COc1ccc(-c2csc(NCc3ccco3)n2)cc1 the results were AmpC no deterg -40%, NS1 function inh 20%, AmpC inh detg -13%, Shiga toxin inh 72* and CHX counter 42*.
Screening O=C(COC(=O)C12CC3CC(CC(Br)(C3)C1)C2)Nc1ccc2[nH]c(=O)[nH]c2c1 returned AmpC no deterg 32µM* and AmpC inh detg -1%.
`Cc1nc(-c2ccc(Cl)cc2)sc1C1(C)CC(c2ccc(F)cc2)=NO1` (stereo not drawn) gave AmpC no deterg 72%, NS1 function inh 17%, AmpC inh detg inconclusive, Shiga toxin inh 47* and CHX counter 25*.
Clc1ccccc1N/N=C/c1ccc2c(c1)OCO2 was read as AmpC no deterg -38%, NS1 function inh -18%, AmpC inh detg inconclusive, Shiga toxin inh 115* and CHX counter 76*.
For CCN1C/C(=C\c2cccc([N+](=O)[O-])c2)C(=O)/C(=C/c2cccc([N+](=O)[O-])c2)C1 the results were AmpC no deterg -22%, NS1 function inh -28%, AmpC inh detg 3%, Shiga toxin inh -3 and CHX counter -2.
Screening N#Cc1c(-n2ncnc2-c2ccccc2Cl)sc2c1CCCCC2 returned AmpC inh detg 2%.
For CCOC(=O)c1ccc(NC(=S)Nc2ccc(C)cc2)cc1 the results were AmpC no deterg -21%, NS1 function inh -4%, AmpC inh detg 3%, Shiga toxin inh 29 and CHX counter 12.
CCOC(=O)c1c[nH]n(-c2ccccc2)c1=O was read as AmpC no deterg -22%, AmpC inh detg -5%, Shiga toxin inh 30* and CHX counter 20.
Screening CC(C)[C@H](NC(=O)c1ccccc1Cl)C(=O)NC1CCCCCC1 returned AmpC no deterg -24%, AmpC inh detg 0%, Shiga toxin inh 19 and CHX counter 7.
`Cc1nc2ccccc2nc1N1CCCC1` gave AmpC no deterg -6%, NS1 function inh 11%, AmpC inh detg -7%, Shiga toxin inh 40* and CHX counter 22.
Screening COc1ccc(-c2nc(C#N)c(N3CCC(C)CC3)o2)cc1 returned AmpC no deterg -31%, NS1 function inh -7%, AmpC inh detg 10%, Shiga toxin inh 13 and CHX counter 16*.
Screening CCOC(=O)Cc1c(C)nc2c(-c3ccc(OC)c(OC)c3)c(C)nn2c1C returned AmpC inh detg -2%.
Screening CCOC(=O)c1cc(-c2cccc([N+](=O)[O-])c2)n[nH]1 returned AmpC no deterg -2%[2.29 µM], NS1 function inh -2%, AmpC inh detg -5%, Shiga toxin inh 2 and CHX counter 14.
`O=C(N/N=C/c1ccc(O)cc1)c1cc(C23CC4CC(CC(C4)C2)C3)[nH]n1` gave AmpC no deterg inconclusive, NS1 function inh -1%, AmpC inh detg 6%, Shiga toxin inh 48 and CHX counter 2.
O=C(NCc1ccccn1)C(=O)Nc1nc(-c2ccccc2)cs1 was read as AmpC no deterg -14%, NS1 function inh 4%, AmpC inh detg 1%, Shiga toxin inh 23 and CHX counter -3.
Cc1ccc(/C=N/Nc2ccc(C(=O)O)cc2)o1 was read as AmpC no deterg -13%, AmpC inh detg 7%, Shiga toxin inh 76* and CHX counter 30*.
Screening COc1cc(Cl)ccc1OCc1cc(C(=O)N2CCN(C)CC2)no1 returned AmpC no deterg 66%, NS1 function inh 10%, AmpC inh detg -14%, Shiga toxin inh 7 and CHX counter 8.
For O=C(c1c[nH]c2ccccc12)N1CCOCC1 the results were AmpC no deterg -10%, AmpC inh detg inconclusive, Shiga toxin inh -8 and CHX counter 2.
Screening Cc1nn(-c2nnc(NC3CCCCC3)nn2)c(C)c1Br returned AmpC no deterg 5%, NS1 function inh -22%, AmpC inh detg 100µM*, Shiga toxin inh active and CHX counter 47*.
Screening O=C(NCCn1ccc2ccccc21)C1CCCCC1 returned AmpC no deterg -19%, NS1 function inh -76%, AmpC inh detg 3%, Shiga toxin inh 24* and CHX counter 18*.
Screening COc1cccc(C(=O)c2cn(CC(=O)Nc3cccc(Cl)c3C)c3nc(C)ccc3c2=O)c1 returned AmpC inh detg 3%.
